PubChem BioAssay (NCI)
This is part of a sample that, as a whole, favours compounds with a hit. Of some 79,000 tested, about 15% had one in any assay. Activity calls are given as the source filed them. Rule as the data show it: active = growth inhibition above about 70%; inactive = the rest. *1 amine or outer side, *2 acyl side, *3 side chain or, on linkers, in order; H or OH if unused. Where a SMILES comes first, the peptide text is derived from it. Bridges are numbered along the chain shown (N, C = ends). Roman numbers before positions name the chains, in order. [ ]: non-standard residue; d: D form. ξ: configuration not given here. Actinocin(1to9) = Cc1c2oc3c(C)ccc(C(=O)[*:2])c3nc-2c(C(=O)[*:1])c(N)c1=O; ξPhe(4-N(CH2CH2Cl)2) = NC(Cc1ccc(N(CCCl)CCCl)cc1)C(=O)O; Aad = N[CH](CCCC(=O)O)C(=O)O; NMeV = CN[CH](C(=O)O)C(C)C; Sar = CNCC(=O)O

What was measured:
[1] = NCI Yeast Anticancer Drug Screen. Data for the rad50 strain (AID 155);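 also: 0% = growth of vehicle-only cultures of the same strain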; details: S. cerevisiae rad50 strain growth inhibition; at 50.0 µM; stronger effect = higher value
How it was run: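 A DNA repair-deficient yeast mutant serves as the test organism; compound-induced growth inhibition is calculated against vehicle-treated cells.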

[2] = NCI Yeast Anticancer Drug Screen. Data for the mec2-1 strain (AID 157); details: S. cerevisiae mec2-1 strain, at 50.0 µM, stronger effect = higher value
How it was run: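 Mutant yeast (mec2-1) grown with compound; growth inhibition relative to vehicle control reported.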

[3] = NCI Yeast Anticancer Drug Screen. Data for the sgs1 mgt1 strain (AID 161);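 also: 0% = growth of cultures given vehicle only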; details: S. cerevisiae sgs1 mgt1 strain, at 50.0 µM, stronger effect = higher value
How it was run: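 Percent growth inhibition was derived by comparing compound-exposed mutant yeast with vehicle-exposed cultures. The strain carries alterations in DNA damage repair.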

[4] = NCI Yeast Anticancer Drug Screen. Data for the cln2 rad14 strain (AID 165);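 also: 0% = growth equal to vehicle treated cultures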; details: S. cerevisiae cln2 rad14 strain, at 50.0 µM, stronger effect = higher value
How it was run: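 Readout is yeast growth inhibition versus vehicle-treated controls, using a strain with cln2 and rad14 alterations exposed to compound.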

[5] = NCI Yeast Anticancer Drug Screen. Data for the bub3 strain (AID 167); details: S. cerevisiae bub3 mutant strain, at 50.0 µM, stronger effect = higher value
How it was run: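 Inhibition values come from growth of compound-treated mutant yeast normalised to vehicle-treated controls.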

[6] = NCI Yeast Anticancer Drug Screen. Data for the mlh1 rad18 strain (AID 175); details: S. cerevisiae mlh1 rad18 strain growth inhibition; at 50.0 µM; stronger effect = higher value
How it was run: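 Genetically defined yeast (DNA repair-deficient) exposed to compounds; growth inhibition determined relative to vehicle.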

Measured: growth inhibition

O=S(=O)(c1ccccc1)c1ccccc1
inactive: [1] -2.9% | [2] 1.55% | [3] 1.6% | [4] -8.05% | [5] 0.1% | [6] -37.9%

CC(C)=CCC1=C(OOC2=C(CC=C(C)C)C(=O)c3ccccc3C2=O)C(=O)c2ccccc2C1=O
inactive: [1] 36.8% | [2] 23.8% | [3] 43% | [4] 11.1% | [5] 5.05% | [6] 5.7%

CCNC(=O)N1CC2CCC(C1)N2C
inactive: [1] -1.15% | [2] 7.85% | [3] 6.45% | [4] -39.1% | [5] -18.8% | [6] 8.45%

CN(C)NP(=O)(NN(C)C)c1ccccc1
inactive: [1] -49.9% | [2] -18.1% | [3] -22.4% | [4] -67.8% | [5] -1.6% | [6] -14.4%

O=C1NC2(CCCC2)C(=O)N1CCCN(CCCl)CCCl
inactive: [1] 2.75% | [2] 12.9% | [3] 25.1% | [4] -37.3% | [5] 7.35% | [6] 3.2%

Cn1nnc(-c2nnn(C)n2)n1
inactive: [1] -19.1% | [2] -12.5% | [3] -8.65% | [4] -14.8% | [5] -15.9% | [6] -19.6%

CC(C)CC1C(=O)NCCC(NC(=O)C(N)Cc2ccc(O)cc2)C(=O)NC(Cc2ccccc2)C(=O)NC(Cc2ccccc2)NC1=O (stereo not given)
inactive: [1] -1.2% | [2] -14.2% | [3] -23.9% | [4] 3.9% | [5] -10.8% | [6] -28.1%

O=C(O)/C=C/C(=O)O.[Ni]
inactive: [1] -13.8% | [2] -21.6% | [3] -28.1% | [4] -45.5% | [5] 0.35% | [6] 0.5%

COC(=O)C(CCC(=O)O)NC(=O)OCc1ccccc1 (stereo not given)
inactive: [1] 40.5% | [2] -1.35% | [3] 17.6% | [4] -7.7% | [5] 4.55% | [6] 19.5%

O=[N+]([O-])c1ccc(OCCOCCOc2ccc(S(=O)(=O)F)cc2)c(Cl)c1
inactive: [1] 56.2% | [2] 15.4% | [3] 21.8% | [4] 29.6% | [5] 45.4% | [6] 56.5%

PCc1ccccc1.[Cl][Hg][Cl]
inactive: [1] -34.7% | [2] 12.7% | [3] 14.2% | [4] -59.4% | [5] -6% | [6] 12.6%

CC(=O)OC1CC2(O)C3CCC4CC(O)CCC4(C)C3CCC2(C)C1C1=CC(=O)OC1 (stereo not given)
inactive: [1] -11.1% | [2] -19.9% | [3] -9.9% | [4] -6.4% | [5] -32.4% | [6] -1.75%

N=c1nc(N)n2c(N)nc(=N)n12
inactive: [1] 19.9% | [2] 12.7% | [3] -1.55% | [4] 4.05% | [5] -1.75% | [6] 2.45%

CN(C)NP(=O)(c1ccccc1)c1ccccc1
inactive: [1] 0.05% | [2] -3.05% | [3] -4.45% | [4] -10.5% | [5] 7.75% | [6] -2.9%

CC(Cl)CN(CC(C)Cl)c1ccc2c(c1)Cc1ccccc1-2 (stereo not given)
inactive: [1] -20.8% | [2] -10.1% | [3] 2.65% | [4] -46.9% | [5] 23.1% | [6] 9%

NC(=O)C(Cl)c1ccccc1 (stereo not given)
inactive: [1] -17.2% | [2] -25.9% | [3] -24.8% | [4] -23.6% | [5] -23.9% | [6] -9.15%

O=C(N/N=C/c1cc(Cl)cc(Cl)c1[O-])c1ccccc1O.O=C(N/N=C/c1cc(Cl)cc(Cl)c1[O-])c1ccccc1O.[Cu+2]
inactive: [1] -6.05% | [2] -16.2% | [3] -17.8% | [4] -38.2% | [5] -12.7% | [6] 12.3%

CC1CN=C(NCc2ccccc2)S1 (stereo not given)
inactive: [1] -33.2% | [2] 16.6% | [3] -33.5% | [4] 21.9% | [5] -1.05% | [6] -6.6%

Cc1c(Cl)cc([N+](=O)[O-])c(O)c1[N+](=O)[O-]
inactive: [1] 6.1% | [2] -1.45% | [3] 5% | [4] 30.7% | [5] 26.1% | [6] 7.85%

O=NNc1cccc(NN=O)n1
inactive: [1] 47.2% | [2] -22.8% | [3] -34.1% | [4] -2.75% | [5] -26.5% | [6] -3.15%

Cc1cc(-n2c(/C=C/c3ccc(Cl)cc3)nc3cc(Cl)ccc3c2=O)on1
inactive: [1] -27.2% | [2] -34.3% | [3] -12.8% | [4] -0.1% | [5] -9.75% | [6] -10.8%

OC1(c2ccccc2)N=C(c2ccccc2)c2ccccc2-n2cccc21 (stereo not given)
inactive: [1] 0.95% | [2] -24.8% | [3] -14.5% | [4] 0.75% | [5] -0.95% | [6] -1.3%

CCOC(=O)C(Cc1ccc(N(CCCl)CCCl)cc1)NC(=O)C(CCC(=O)O)NC(=O)C(Cc1ccc(O)cc1)NC(=O)C(CCCC(=O)O)NC(=O)C(N)Cc1ccc(O)cc1 (stereo not given) (H-Y[Aad]YE[ξPhe(4-N(CH2CH2Cl)2)]-OEt; configuration not given here)
inactive: [1] 7.7% | [2] 13.9% | [3] -6.5% | [4] 14.8% | [5] 8.05% | [6] 30.3%

CCC(=O)[O-].CCC(=O)[O-].N.N.N.N.[Co+3].[O-][Cl+3]([O-])([O-])[O-]
inactive: [1] -9.55% | [2] -1.6% | [3] -9.1% | [4] 17.9% | [5] 2.05% | [6] -12.2%

Cc1ccc(P(=O)(O)O)cc1
inactive: [1] -10.9% | [2] -15.9% | [3] 12.1% | [4] 2.6% | [5] -2.2% | [6] -14.8%

COc1cc2c(cc1OC)CC[N+](C)=C2
inactive: [1] 5.65% | [2] -6.5% | [3] 13.8% | [4] -2.45% | [5] -2.4% | [6] 2.65%

CC(Cl)CN(CC(C)Cl)c1ccc2c(c1)Cc1cc([N+](=O)[O-])ccc1-2 (stereo not given)
inactive: [1] 10.3% | [2] 5.7% | [3] 33.7% | [4] 25.9% | [5] 4.5% | [6] 12.7%

O=C(COc1cccc(Cl)c1)Nc1cccc(NC(=O)c2ccc(S(=O)(=O)F)cc2)c1
inactive: [1] 2.75% | [2] 5.95% | [3] -6.85% | [4] -17.2% | [5] -5.75% | [6] 9.2%

C[As+](C)(C)c1ccc(Br)c([N+](=O)[O-])c1
inactive: [1] 7.6% | [2] -0.85% | [3] -6% | [4] -13.2% | [5] -1.3% | [6] 10.9%

Fc1ccc(N=C=S)cc1
inactive: [1] -28.1% | [2] -20.2% | [3] -24.1% | [4] -9.8% | [5] -6.2% | [6] 2.2%

N#CCc1ccccc1.N#CCc1ccccc1.[C-]#[O+].[C-]#[O+].[C-]#[O+].[C-]#[O+].[W]
inactive: [1] -10.9% | [2] -16.2% | [3] -7.1% | [4] -33.2% | [5] -5.05% | [6] -11.3%

O=C1c2ccccc2C(=O)N1N1CC1c1ccccc1 (stereo not given)
inactive: [1] -8.2% | [2] -36.1% | [3] 8.1% | [4] 18.2% | [5] 6.5% | [6] -1%

CN(C)C(=S)Oc1ccc(Cl)cc1S(=O)(=O)F
inactive: [1] 53.6% | [2] 14.2% | [3] 32.4% | [4] 20.4% | [5] -6.7% | [6] 9.6%

OC1NC2CC3NC(O)C(O)NC3CC2NC1O (stereo not given)
inactive: [1] -16.6% | [2] -4.25% | [3] 12.7% | [4] 22.9% | [5] 16.1% | [6] 11.4%

CCCOC(=O)CCl
inactive: [1] 15.4% | [2] 15.2% | [3] 30.1% | [4] 5.25% | [5] 5.15% | [6] 20.3%

CCOP(=O)(OCC)C(=O)N(CC)CC
inactive: [1] 12.2% | [2] 21.9% | [3] 10.6% | [4] 7.15% | [5] 20.8% | [6] 1.45%

CCOC(=O)C(Cc1ccc(N(CCCl)CCCl)cc1)NC(=O)C(Cc1ccccc1)NC(=O)C(NC(=O)CNC(=O)C1CCCN1)C(C)C (stereo not given) (H-PGVF[ξPhe(4-N(CH2CH2Cl)2)]-OEt; configuration not given here)
inactive: [1] -4.6% | [2] 11.8% | [3] 20.3% | [4] 3.35% | [5] 6.1% | [6] 29.6%

CC1OC(n2cc(C(N)=O)c3c(N)ncnc32)C(O)C1O (stereo not given)
inactive: [1] 19.4% | [2] 20.9% | [3] 3.75% | [4] 16.9% | [5] 14.2% | [6] 20.1%

CCC(C)C1NC(=O)C(NC(=O)c2c3nc4c(C(=O)NC5C(=O)NC(C(C)C)C(=O)N6CCCC6C(=O)N(C)CC(=O)N(C)C(C(C)C)C(=O)OC5C)ccc(C)c4oc-3c(C)c(=O)c2N)C(C)OC(=O)C(C(C)C)N(C)C(=O)CN(C)C(=O)C2CCCN2C1=O (stereo not given) (I: TIP[Sar][NMeV] / II: TVP[Sar][NMeV]; ester I:1-I:C, II:1-II:C; linker I:N-II:N via Actinocin(1to9); configuration not given here)
active: [1] 88% | [2] 92.2% | [3] 91.2% | [4] 88.3% | [5] 89.8% | [6] 85.7%

CC([NH-])C(=O)O.[Cl][Pt][Cl] (stereo not given)
inactive: [1] -25.6% | [2] -9.6% | [3] -24.9% | [4] 7.55% | [5] -10.6% | [6] -9.55%
